Assay outcomes deposited in PubChem BioAssay by Corson Lab, School of Medicine, Indiana University.
Many of the other results were omitted from the sample, so hits are more common in it than they were.
FECH block – human FECH heme synthesis enzyme inhibition. AID 1671448. 20,000 compounds, 3.3% hits. P22830. calls only at 10 µM (by protocol). purified FECH, Ni-mesoporphyrin absorbance 550 nm;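 active = enzyme reaction rate more than 3 SD below the solvent-only control wells on the same plate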;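 note: lower slope than DMSO wells means FECH inhibition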
Target sequence (P22830 whole entry, looked up): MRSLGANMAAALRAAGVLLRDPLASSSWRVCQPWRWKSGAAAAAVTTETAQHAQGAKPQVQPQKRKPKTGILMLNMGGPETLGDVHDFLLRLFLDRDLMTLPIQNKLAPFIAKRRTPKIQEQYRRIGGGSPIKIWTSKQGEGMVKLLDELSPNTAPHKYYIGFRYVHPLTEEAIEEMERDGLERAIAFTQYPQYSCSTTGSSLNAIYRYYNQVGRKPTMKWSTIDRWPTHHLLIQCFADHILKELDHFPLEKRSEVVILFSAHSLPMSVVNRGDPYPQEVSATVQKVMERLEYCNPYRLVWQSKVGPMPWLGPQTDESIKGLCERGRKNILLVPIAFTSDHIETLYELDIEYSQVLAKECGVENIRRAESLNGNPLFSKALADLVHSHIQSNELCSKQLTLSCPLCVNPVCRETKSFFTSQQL
Calls only; i = inactive; + = active, no number.

SMILES	FECH block
O=c1c2c(nc3nc(CNc4ccccc4Cl)[nH]n13)CCC2	i
COc1ccc(Cl)cc1Nc1nc(SC)nc(-c2ccccc2)c1C#N	i
O=C(NCCn1c(-c2ccncc2)nc2cccnc21)Nc1cccc(Br)c1	i
CC(Cn1cccn1)NC(=O)c1cc(-c2ccncc2)nc2ccccc12 (stereo not drawn)	i
Cc1cccc(-n2c(CN3CCN(S(=O)(=O)c4cccs4)CC3)nc3cccnc32)c1	i
CCc1cccc(C)c1NS(=O)(=O)c1cc(C(=O)N2CCCC2)cs1	i
O=C(CN1c2ccc(Br)cc2-c2ccccc2S1(=O)=O)N1CCc2ccccc2C1	i
COc1ccc(CNc2nc3nc(CNc4ccc(OC)cc4)cc(=O)n3[nH]2)cc1	i
COc1ccc(NC(=O)NCCn2c(-c3ccncc3)nc3cccnc32)cc1	i
Cc1ccc(Cl)cc1NCc1cc(=O)n2[nH]c(-c3ccccc3C)nc2n1	+
O=c1cc(CNc2ccccc2)nc2nc(NCc3ccc(Cl)cc3)[nH]n12	i
Cc1ccc(CN2CCCN(CC(=O)Nc3ccc(C)c(C)c3)S2(=O)=O)cc1	i
CC(c1ccccc1)n1cnnc1CCn1cccn1 (stereo not drawn)	i
Cc1ccc(S(=O)(=O)CCc2nc(-c3ccc4c(c3)Sc3ccccc3C(=O)N4C)no2)cc1	i
CCCC(=O)Nc1nc2n(n1)C(c1c(F)cccc1Cl)C=C(c1ccccc1)N2 (stereo not drawn)	+
Cc1ccc(C(=O)Nc2ccccc2SCc2cc(=O)n3c(ncn3C(C)C)n2)cc1F	i
COc1ccccc1CNS(=O)(=O)c1ccc2c(c1)CCN2C(=O)CCC(=O)N1CCCCCC1	i
Cc1ccc(N2C(=O)N(Cc3ccc(C(C)(C)C)cc3)c3ccccc3S2(=O)=O)cc1F	i
O=C(NCCN1CCCc2ccccc21)C1CCCN(c2ncnc3c2nc2n3CCCCC2)C1 (stereo not drawn)	i
Cc1ccc(N2C(=O)CCS2(=O)=O)cc1S(=O)(=O)Nc1c(C)cccc1C(C)C	i
CCC(=O)Nc1cccc(C(=O)N(Cc2c(C)nn(C)c2C)C(C)C)c1	i
Cc1nc2nc(CN3CCCC3c3nc4ccccc4s3)cc(=O)n2[nH]1 (stereo not drawn)	i
Cc1ccc(NC(=O)CN2C(=O)CN(C)C(=O)c3ccccc32)c(Cl)c1	i
CCCn1cnc2nc(CSc3ccccc3NC(=O)c3ccccc3)cc(=O)n21	i
CCc1cc(C(=O)NCc2cc(C)cc3c(C)c(CC)[nH]c23)n(C)n1	+
SMILES	FECH block
CCCN(Cc1ccccc1OC)C(=O)c1c(C)cc(=O)oc1C	i
CC(=O)c1cccc(Nc2c(-c3ccc4c(c3)CCCC4)c(=O)c2=O)c1	i
O=C(CN1c2ccc(Br)cc2-c2ccccc2S1(=O)=O)NCC1CCCO1 (stereo not drawn)	+
CCc1cc(Sc2ccc(NC(=O)Nc3cccc(Cl)c3)cc2)n2ncnc2n1	i
O=C(NCCc1cccc(C(F)(F)F)c1)c1ccccc1C1CCNC1 (stereo not drawn)	i
Cc1cccc(Nc2nc(N3CCN(c4ccccc4)CC3)nc3c2cnn3-c2ccccc2)c1	i
CCc1ccc(NCc2nc3nc4c(c(=O)n3[nH]2)CCC4)cc1	+
CCCCC1C=CCN1C(=O)c1sccc1S(N)(=O)=O (stereo not drawn)	i
CN(CCNC(=O)C1CCN(c2ncnc3c2nc2n3CCCCC2)CC1)Cc1ccccc1	+
CCOc1ccc(NC(=O)Nc2ccc(Sc3cc(CC)nc4nc(C)nn34)cc2)cc1	i
CCS(=O)(=O)N1CCN(Cc2nc3cccnc3n2-c2cccc(C)c2)CC1	i
CCN(CC)S(=O)(=O)N1CCC(C(=O)Nc2ccc3nc(CCc4ccccc4)[nH]c3c2)CC1	+
CC(C)c1ccc2c(c1)-c1ccccc1S(=O)(=O)N2CC(=O)NCCN1CCOCC1	i
CCc1ccccc1Nc1cc(C(C)C)nc2nc(-c3cccnc3)nn12	i
CCCNC(=O)c1nc[nH]c1C(=O)NCc1ccccc1	i
Cc1cc(Nc2ccccc2)nc(N2CCN(S(=O)(=O)c3ccccc3F)CC2)n1	i
Cc1ccc(Cn2c(CNS(=O)(=O)c3ccc(C)c(C)c3)nc3cccnc32)cc1	i
O=C(CC1CCN(S(=O)(=O)c2ccccc2)CC1)NCCN1CCC(Cc2ccccc2)CC1	i
COc1ccccc1C(=O)NCc1nc2cccnc2n1Cc1ccc(C)cc1	i
Cc1ccc(CN2CCCN(CC(=O)Nc3ccc(C)c(F)c3)S2(=O)=O)cc1	i
CN(CC1CCCN1C)c1nccc(C2CCCC2)n1 (stereo not drawn)	i
CCCn1ccnc1CN1CCC2(CC1)C(=O)NCCCN2C	i
CCc1cc(-c2ccc(S(C)(=O)=O)cc2)ccc1NC(C)=O	i
CCCCOc1ccc(C(=O)Nc2ccc(Nc3nc(C)cc(N(C)C)n3)cc2)cc1	i
COCCNC(=O)c1[nH]cnc1C(=O)NC1CCCCC1	i
SMILES	FECH block
Cc1ccccc1-c1nc2nc(CNc3ccc(F)cc3)cc(=O)n2[nH]1	+
CCc1cnc(C)nc1NCCN1CCCOC1=O	i
COCc1nc2cccnc2n1C1CCN(S(=O)(=O)c2cc(Cl)ccc2OC)CC1	i
Cc1ccc(S(=O)(=O)Nc2nc3n(n2)C(c2c(F)cccc2Cl)C=C(c2ccccc2)N3)cc1 (stereo not drawn)	+
COc1cccc(-c2cc(N3CCN(C(=O)NC4CCCCC4)CC3)ncn2)c1	i
CN1CCC(OCCCn2cnc(-c3ccccc3)c2-c2ccncc2)CC1	i
CCCc1cc(=O)n2[nH]c(CNc3ccc(C)c(C)c3)nc2n1	+
COc1ccc(CNc2nc3nc(CNc4ccc(F)cc4)cc(=O)n3[nH]2)cc1	+
COc1ccc(OCC(=O)Nc2cc(C)nn2-c2ncnc3c2cnn3-c2ccccc2)cc1	i
CC(C)c1cc(C2CCN(Cc3cccn3-c3ccncc3)CC2)[nH]n1	i
Cc1cc(N(C)C)nc(Nc2ccc(NC(=O)c3ccc(I)cc3)cc2)n1	i
Cc1cc(C)n2nc(CN(Cc3ccccc3)S(=O)(=O)c3ccccc3)nc2n1	i
COc1ccccc1N1CCN(Cc2cc(=O)n3[nH]c(NCc4ccc(F)cc4)nc3n2)CC1	i
COc1ccc(C(=O)Nc2cccc(OCc3cc(=O)n4ccc(C)cc4n3)c2)cc1	i
COc1ccc(NC(=O)CN2c3ccc(C(C)C)cc3-c3ccccc3S2(=O)=O)cc1Cl	i
CCCNC(=O)c1nc[nH]c1C(=O)NCC1CCCCC1	i
CC1(C)CC(NC(=O)c2nc[nH]c2C(=O)NCc2ccccn2)CC(C)(C)N1	i
CN(Cc1cnc(N2CCOCC2)s1)C1CCCc2ccccc21 (stereo not drawn)	i
CC(C)CCNc1nc(Nc2cccc(F)c2)c2cnn(-c3ccccc3)c2n1	i
CCc1nc2nc(C)c(NC(=O)Nc3ccc4c(c3)OCCO4)c(=O)n2[nH]1	i
Cc1cc(C)n2nc(CN(C(=O)c3ccccc3)c3cccc(Cl)c3)nc2n1	+
CCCc1nc(C(=O)N2CCCC3(C2)C(=O)N(C)c2ccccc23)cs1 (stereo not drawn)	i
